Measured values from PubChem BioAssay AID489028 (Sanford-Burnham Center for Chemical Genomics, 2010).
Among all 10,000 compounds or so, about 5,600 (56%) were called active. So high a share suggests a set chosen from earlier hits. A selection follows. Values without a mark were called inactive. Cut-off read from the data, not from the text of the source: active = inhibition above about 40%; inactive = the rest.

Each molecule was assayed against Protein Mdm4 (Homo sapiens) + E3 ubiquitin-protein ligase Mdm2 (Homo sapiens) (UniProt O15151+Q00987) (assay: inhibition of human Mdm2/MdmX pairing – luminescence, single concentration, confirmation (AID 489028)). Conditions: Mdm2-MdmX binding, luminescent assay; at 8 µM; active compounds read high.
Sequence of Protein Mdm4 (Homo sapiens) + E3 ubiquitin-protein ligase Mdm2 (Homo sapiens) (O15151 whole entry, looked up): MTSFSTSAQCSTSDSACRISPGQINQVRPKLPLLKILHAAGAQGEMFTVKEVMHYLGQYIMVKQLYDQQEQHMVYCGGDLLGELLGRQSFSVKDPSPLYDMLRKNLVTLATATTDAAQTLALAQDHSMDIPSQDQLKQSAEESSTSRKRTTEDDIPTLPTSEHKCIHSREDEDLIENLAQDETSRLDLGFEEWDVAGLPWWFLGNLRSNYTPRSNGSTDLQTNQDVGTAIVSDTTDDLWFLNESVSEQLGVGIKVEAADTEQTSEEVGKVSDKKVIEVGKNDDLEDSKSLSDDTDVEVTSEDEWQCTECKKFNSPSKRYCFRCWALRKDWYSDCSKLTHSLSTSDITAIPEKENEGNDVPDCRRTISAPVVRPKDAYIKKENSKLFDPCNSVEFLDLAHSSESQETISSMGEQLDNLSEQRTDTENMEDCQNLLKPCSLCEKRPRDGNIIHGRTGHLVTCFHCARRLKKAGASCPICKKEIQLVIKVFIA
Sequence of Protein Mdm4 (Homo sapiens) + E3 ubiquitin-protein ligase Mdm2 (Homo sapiens) (Q00987 whole entry, looked up): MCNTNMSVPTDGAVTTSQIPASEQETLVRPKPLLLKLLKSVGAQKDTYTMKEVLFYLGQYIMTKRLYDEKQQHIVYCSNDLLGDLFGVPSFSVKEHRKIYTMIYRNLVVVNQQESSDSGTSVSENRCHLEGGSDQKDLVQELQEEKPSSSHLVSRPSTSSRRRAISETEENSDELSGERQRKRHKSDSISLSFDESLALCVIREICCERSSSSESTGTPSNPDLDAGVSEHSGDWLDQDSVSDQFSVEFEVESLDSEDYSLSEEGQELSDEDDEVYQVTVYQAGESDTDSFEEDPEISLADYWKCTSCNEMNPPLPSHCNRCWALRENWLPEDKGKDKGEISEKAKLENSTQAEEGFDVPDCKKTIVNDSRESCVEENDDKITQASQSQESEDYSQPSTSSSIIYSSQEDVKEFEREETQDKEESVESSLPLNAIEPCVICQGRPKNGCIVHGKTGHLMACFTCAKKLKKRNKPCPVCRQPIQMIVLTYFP
In the case of COc1ccc(/C=C/C(=O)c2ccc(NS(=O)(=O)c3ccc(C)cc3)cc2)cc1O, the inhibition is reported as 38.9%. For N/C(=N\OC(=O)c1ccc2c(c1)OCO2)c1ccc(Br)cc1, the inhibition was 40.2% (active). For O=C(CCCN1C(=O)/C(=C\c2ccccc2)SC1=S)Nc1ccccc1O, the inhibition was 69.7% (active). COc1ccc(Cc2nnc(N/N=C/c3ccccc3O)[nH]c2=O)cc1OC was tested, and the inhibition was 76.2% (active). O=C(/C(=C/c1cccc(Cl)c1)c1nc2ccccc2[nH]1)c1ccccc1 was tested, and the inhibition was 43.5% (active). CC[n+]1cc(C)ccc1/C=C/c1ccc(N(C)C)cc1 was tested, and the inhibition was 53.6% (active). Molecule CCn1cc(CN2CCC(C(=O)Nc3cccc(-c4cccc(Cl)c4)c3)CC2)cn1 has an inhibition of 31.9%. With O=C(N/N=C/c1sc(N2CCCCC2)nc1-c1cccs1)c1cccnc1 the inhibition was 25.3%. In the case of CC(NC(=O)Nc1ccccc1)C(c1cccs1)N1CCN(c2ccccc2)CC1 (stereo unspecified), the inhibition is reported as 70.3% (active). Molecule Cc1cc(C)c2[nH]c(=O)c(CN(Cc3ccccc3)C(=S)NCCCN(C)C)cc2c1 has an inhibition of 37%. For CCCc1nc2c(c(=O)c3ccccc3n2C)c(=O)n1C1CCCCCC1, the inhibition was 87.2% (active). In the case of NC(=O)c1sc2nc3c(c(-c4ccccc4)c2c1N)CCC3, the inhibition is reported as 68.7% (active). CCN(CC)CCC(c1cc(OC)c(OC)c(OC)c1)c1c(OC)cc(OC)c2c(-c3ccccc3)cc(=O)oc12 (stereo unspecified) gave an inhibition of 27.6%. O=C(CCCN1C(=O)/C(=C/c2ccco2)SC1=S)Nc1ccccc1 was tested, and the inhibition was 70.8% (active). CC(C)=CCCC1(C)C=Cc2c(ccc3c2[nH]c2cc(O)c(C)cc23)O1 (stereo unspecified) was tested, and the inhibition was 20.9%. With CCN1/C(=C\c2ccc3ccccc3[n+]2CC)Sc2cc(C)ccc21 the inhibition was 78.1% (active). O=C1Nc2cc(C(=O)N3CCC(N4CCCCC4)CC3)ccc2S/C1=C\c1ccccc1 was tested, and the inhibition was 27.8%. Nc1ccc(C(=O)Nc2ccccc2N)cc1 showed an inhibition of 6.25%. Cc1ccc(-c2nnc(-c3ccc(NC(=O)c4cccs4)cc3)o2)cc1 gave an inhibition of 20.9%. For COc1ccc(C(C[N+](=O)[O-])n2nc(C)cc2C)cc1 (stereo unspecified), the inhibition was 9.85%. For O=C(CSc1cccc2cccnc12)N/N=C/c1cccnc1, the inhibition was 45% (active). CCN(CC)CCC(c1ccc2c(c1)OCO2)c1c(OC)cc(OC)c2c(-c3ccccc3)cc(=O)oc12 (stereo unspecified) gave an inhibition of 29.8%. For COc1cccc2sc(N(CCCN(C)C)C(=O)C(c3ccccc3)c3ccccc3)nc12, the inhibition was 86.2% (active). For O=C(NC(Nc1nc2ccc([N+](=O)[O-])cc2s1)(C(F)(F)F)C(F)(F)F)c1ccccc1, the inhibition was 98.5% (active). CCN(CC)c1ccc(/C=N/Nc2nc(C)cc(C)n2)c(O)c1 was tested, and the inhibition was 53% (active). In the case of O=C(Nc1ccc2c(c1)OCCO2)C1CCCC1, the inhibition is reported as 69.3% (active).
